For part of these data: Results with a measured potency or affinity are listed apart. Active and inactive are the calls of the source.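 Rule for the calls, unless noted: active = fitted half-maximal concentration within the tested dose range, moderate curve steepness, a statistically real signal drop, and little compound fluorescence or tag-binding interference; inactive = the rest.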
Experiments:
[1] = biological target: Cell division control protein 42 homolog (Homo sapiens) (UniProt P60953); experiment: activated mutant Cdc42 GTP-binding inhibitors, dose response, biochemical, multiplex bead flow cytometry, Bodipy-FL-GTP (AID 1333)
Chain of Cell division control protein 42 homolog (Homo sapiens) (P60953 whole entry, looked up): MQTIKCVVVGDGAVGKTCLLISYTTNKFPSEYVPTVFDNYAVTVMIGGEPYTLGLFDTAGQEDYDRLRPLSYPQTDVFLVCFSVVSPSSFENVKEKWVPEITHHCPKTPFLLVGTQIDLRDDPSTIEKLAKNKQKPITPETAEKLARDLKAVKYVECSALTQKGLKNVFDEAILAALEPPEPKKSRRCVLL

[2] = biological target: Cell division control protein 42 homolog (Homo sapiens) (UniProt P60953); experiment: wildtype Cdc42 GTP-binding inhibitors, dose response, biochemical, multiplex bead flow cytometry, Bodipy-FL-GTP (AID 1334;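 active = fitted half-maximal concentration within the tested range, moderate curve steepness, significant signal drop, and little compound fluorescence or bead-linkage interference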); settings: bead-based flow cytometry, Bodipy-FL-GTP binding to GST-Cdc42; at 100 µM (top of the series) unless noted
[3] = biological target: GTPase HRas (Homo sapiens) (UniProt P01112); experiment: inhibitors of GTP binding to wildtype Ras, dose response, biochemical, multiplex bead flow cytometry (AID 1335;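 active = fitted half-maximal concentration within 10 nM to 100 µM, steepness 0.5 to 2, significant signal drop, low assay interference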); settings: bead-based flow cytometry, Bodipy-GTP binding to GST-Ras; at 100 µM (top of the series) unless noted
Chain of GTPase HRas (Homo sapiens) (P01112 whole entry, looked up): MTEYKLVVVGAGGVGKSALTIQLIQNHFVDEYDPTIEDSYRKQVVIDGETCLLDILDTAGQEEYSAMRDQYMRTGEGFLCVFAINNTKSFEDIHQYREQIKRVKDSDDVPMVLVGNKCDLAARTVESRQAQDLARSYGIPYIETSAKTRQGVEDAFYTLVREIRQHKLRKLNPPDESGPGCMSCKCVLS

[4] = system: Ras-related protein Rab-7a (dog), GTP binding; experiment: Rab7 GTP binding inhibitors, potency, dose response, biochemical, wildtype, multiplex bead flow cytometry (AID 1336; call rule not given here)
[5] = biological target: Ras-related C3 botulinum toxin substrate 1 (Homo sapiens) (UniProt P63000); experiment: wildtype Rac1 GTP binding inhibitors, dose response, biochemical, multiplex bead flow cytometry (AID 1340;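 active = dose curve with midpoint inside tested range, moderate steepness, plateau gap beyond fit error, low compound glow and bead-link interference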); settings: GST-Rac1 beads, Bodipy-FL-GTP binding; at 100 µM (top of the series) unless noted
[6] = biological target: GTPase HRas (Homo sapiens) (UniProt P01112); experiment: activated Ras mutant GTP binding inhibitors, dose response, biochemical, multiplex bead flow cytometry (AID 1341;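 active = dose-response curve with midpoint inside the tested range, moderate steepness, significant amplitude and little compound fluorescence or bead-attachment interference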;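 note: GST-tagged constitutively activated Ras mutant immobilized on beads and multiplexed with other GTPases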)

Row | SMILES | outcome [1] | fluorescence, percent of control (lower = inhibition) [2] [%] | GTP binding, percent of control [3] [%] | outcome [4] | GTP binding signal, raw median fluorescence (lower = inhibition) (MCF (arbitrary fluorescence units)) [5] | outcome [6]
1 | COc1cccc(C(=O)O)c1OCc1c(C)cccc1C | inactive | 58.8 | 204 | inactive | 54.1 | inactive
2 | CCOc1ccc(NCc2ccccc2OCc2cccc(F)c2)cc1 | inactive | 69.4 | 68.1 | inactive | 0 | inactive
3 | Cc1ccc(-n2c(SCc3cc(=O)n4ccsc4n3)nnc2-c2cccnc2)c(C)c1 | inactive | 79.6 | 157 | inactive | 178 | inactive
4 | Cc1ccc(N=Nc2c(N)[nH]n3c(=O)c4c(nc23)CCCC4)cc1 | inactive | 31.3 | 72.8 | inactive | 166 | inactive
5 | O=c1nc2c(O)cccn2c2c1c(=O)[nH]c1ccccc12 | inactive | 33.4 | 44.6 | inactive | 93 | inactive
6 | Cn1c(O)c(C2=c3ccccc3=NC2=O)[nH]c1=S | inactive | 37.9 | 83.1 | inactive | 214 | inactive
7 | O=C(O)c1ccc(N2C(=O)/C(=C/c3ccc(-c4ccc([N+](=O)[O-])cc4)o3)C=C2c2ccccc2)cc1 | inactive | 33.9 | 77.4 | inactive | 179 | inactive
8 | Cc1ccc(-c2nnc(-c3ccccc3S(=O)(=O)Cc3ccc(Cl)cc3)o2)cc1 | inactive | 90.3 | 165 | inactive | 184 | inactive
9 | Nc1nonc1-c1nc2ccccc2n1CC(=O)N/N=C/c1ccc(-c2ccccc2C(=O)O)o1 | inactive | 30.6 | 68.4 | inactive | 133 | inactive
10 | COc1ccc(C)cc1NC(=O)COC(C)=O | inactive | 94.8 | 180 | inactive | 179 | inactive
11 | COc1ccc(Nc2nc(-c3c(C)nc4ncccn34)cs2)cc1 | inactive | 29 | 66 | inactive | 140 | inactive
12 | COc1ccc(-c2cc(-c3ccccc3)c(C#N)c(=S)[nH]2)cc1 | inactive | 28.8 | 69.8 | inactive | 225 | inactive
13 | O=c1c2ccc([N+](=O)[O-])cc2ncn1Cc1ccccc1C(F)(F)F | inactive | 34.8 | 72.7 | inactive | 141 | inactive
14 | O=C(O)COc1ccccc1/C=N/Nc1ccc(S(=O)(=O)Nc2ccc(Cl)cc2)cc1[N+](=O)[O-] | inactive | 28.1 | 79.9 | inactive | 174 | inactive
15 | O=C(O)c1ccc(CNCc2cccc(Br)c2)s1 | inactive | 62.4 | 89.5 | inactive | 33.7 | inactive
